# Results from the supplement of paper PMC8728848.
# This excerpt belongs to a sample that is enriched for the strongest signals.
# Key:
# Test in all cases: glycan array binding signal (z-score within array); higher = stronger binding
# Details in all cases: glycan notation: IUPAC condensed, linker removed
# [1] = molecular target: Fuc(a1-2)Gal(b1-3)GalNAc(a1-3)[Fuc(a1-2)]Gal(b1-4)GlcNAc
# Summary of the method: (§1)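 Arrays were curated from the Consortium for Functional Glycomics database, 3228 in total, and kept only where the protein sequence was available. Binding is expressed as a within-array Z-score. This score was averaged across arrays of the same protein sequence at different concentrations or buffers and across linkers, and negative values can be read as non-binding.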
# [2] = molecular target: Fuc(a1-2)Gal(b1-4)GlcNAc(b1-2)[Fuc(a1-2)Gal(b1-4)GlcNAc(b1-4)]Man(a1-3)[Fuc(a1-2)Gal(b1-4)GlcNAc(b1-2)Man(a1-6)]Man(b1-4)GlcNAc(b1-4)GlcNAc
# Summary of the method: as §1
# [3] = molecular target: Fuc(a1-2)Gal6S(b1-3)GlcNAc6S
# Summary of the method: as §1
# [4] = molecular target: Fuc(a1-2)[Gal(a1-3)]Gal(b1-4)[Fuc(a1-3)]GlcNAc(b1-3)GalNAc
# Summary of the method: as §1
# [5] = molecular target: Fuc(a1-2)[GalNAc(a1-3)]Gal(b1-4)[Fuc(a1-3)]GlcNAc(b1-3)GalNAc
# Summary of the method: as §1
# [6] = molecular target: Fuc(a1-3)[Gal(b1-4)]GlcNAc(b1-4)Gal(b1-4)[Fuc(a1-3)]GlcNAc
# Summary of the method: as §1
# [7] = molecular target: Gal(a1-2)Gal
# Summary of the method: as §1
# [8] = molecular target: Gal(a1-3)Gal(b1-3)GlcNAc
# Summary of the method: as §1
# [9] = molecular target: Gal(a1-4)Gal(b1-3)GlcNAc(b1-2)Man(a1-3)[Gal(a1-4)Gal(b1-3)GlcNAc(b1-2)Man(a1-6)]Man(b1-4)GlcNAc(b1-4)GlcNAc
# Summary of the method: as §1
# [10] = molecular target: Gal(b1-3)GalNAc(a1-3)[Fuc(a1-2)]Gal(b1-4)GlcNAc
# Summary of the method: as §1
# [11] = molecular target: Gal(b1-3)GalNAc(b1-4)Gal(b1-4)Glc
# Summary of the method: as §1
# [12] = molecular target: Gal(b1-3)GlcNAc(b1-3)Gal(b1-4)GlcNAc(b1-3)Gal(b1-4)GlcNAc(b1-2)[Gal(b1-3)GlcNAc(b1-3)Gal(b1-4)GlcNAc(b1-3)Gal(b1-4)GlcNAc(b1-6)]Man(a1-6)[Gal(b1-3)GlcNAc(b1-3)Gal(b1-4)GlcNAc(b1-3)Gal(b1-4)GlcNAc(b1-2)Man(a1-3)]Man(b1-4)GlcNAc(b1-4)[Fuc(a1-6)]GlcNAc
# Summary of the method: as §1
# [13] = molecular target: Gal(b1-4)GlcNAc(b1-3)Gal(b1-4)GlcNAc(b1-2)Man(a1-3)[Gal(b1-4)GlcNAc(b1-3)Gal(b1-4)GlcNAc(b1-2)Man(a1-6)]Man(b1-4)GlcNAc(b1-4)GlcNAc
# Summary of the method: as §1
# [14] = molecular target: Gal(b1-4)GlcNAc(b1-3)Gal(b1-4)GlcNAc(b1-3)Gal(b1-4)GlcNAc(b1-3)Gal(b1-4)GlcNAc(b1-3)Gal(b1-4)GlcNAc(b1-2)[Gal(b1-4)GlcNAc(b1-3)Gal(b1-4)GlcNAc(b1-3)Gal(b1-4)GlcNAc(b1-3)Gal(b1-4)GlcNAc(b1-3)Gal(b1-4)GlcNAc(b1-6)]Man(a1-6)[Gal(b1-4)GlcNAc(b1-3)Gal(b1-4)GlcNAc(b1-3)Gal(b1-4)GlcNAc(b1-3)Gal(b1-4)GlcNAc(b1-3)Gal(b1-4)GlcNAc(b1-2)Man(a1-3)]Man(b1-4)GlcNAc(b1-4)[Fuc(a1-6)]GlcNAc
# Summary of the method: as §1
# [15] = molecular target: Gal(b1-4)GlcNAc(b1-6)Gal(b1-4)GlcNAc
# Summary of the method: as §1
# [16] = molecular target: Gal3S(b1-4)GlcNAc
# Summary of the method: as §1
# [17] = molecular target: Gal3S6S(b1-4)GlcNAc6S
# Summary of the method: as §1
# [18] = molecular target: Gal4S(b1-4)GlcNAc
# Summary of the method: as §1
# [19] = molecular target: Gal6P(b1-4)GlcNAc
# Summary of the method: as §1
# [20] = molecular target: Gal6S(b1-3)GlcNAc6S
# Summary of the method: as §1
# [21] = molecular target: Gal6S(b1-4)GlcNAc6S
# Summary of the method: as §1
# [22] = molecular target: GalNAc(b1-4)GlcNAc(b1-2)Man
# Summary of the method: as §1
# [23] = molecular target: GalNAc3S(b1-4)[Fuc(a1-3)]GlcNAc
# Summary of the method: as §1
# [24] = molecular target: GalNAc4S6S(b1-4)GlcNAc
# Summary of the method: as §1
# [25] = molecular target: Glc(a1-6)Glc(a1-6)Glc(a1-6)Glc
# Summary of the method: as §1
# [26] = molecular target: Glc(b1-6)Glc
# Summary of the method: as §1
# [27] = molecular target: GlcNAc(a1-4)Gal(b1-4)GalNAc
# Summary of the method: as §1
# [28] = molecular target: GlcNAc(b1-2)Gal(b1-3)GalNAc
# Summary of the method: as §1
# [29] = molecular target: GlcNAc(b1-3)Gal(b1-4)GlcNAc(b1-2)[GlcNAc(b1-3)Gal(b1-4)GlcNAc(b1-6)]Man(a1-6)[GlcNAc(b1-3)Gal(b1-4)GlcNAc(b1-2)Man(a1-3)]Man(b1-4)GlcNAc(b1-4)GlcNAc
# Summary of the method: as §1
# [30] = molecular target: GlcNAc(b1-3)Gal(b1-4)GlcNAc(b1-3)Gal(b1-4)GlcNAc(b1-2)[GlcNAc(b1-3)Gal(b1-4)GlcNAc(b1-3)Gal(b1-4)GlcNAc(b1-6)]Man(a1-6)[GlcNAc(b1-3)Gal(b1-4)GlcNAc(b1-3)Gal(b1-4)GlcNAc(b1-2)Man(a1-3)]Man(b1-4)GlcNAc(b1-4)[Fuc(a1-6)]GlcNAc
# Summary of the method: as §1
binder,measurement,setting,value
"MFG-E8 (Mus musculus), P21956 (protein) MQVSRVLAALCGMLLCASGLFAASGDFCDSSLCLNGGTCLTGQDNDIYCLCPEGFTGLVCNETERGPCSPNPCYNDAKCLVTLDTQRGDIFTEYICQCPVGYSGIHCETETNYYNLDGEYMFTTAVPNTAVPTPAPTPDLSNNLASRCSTQLGMEGGAIADSQISASSVYMGFMGLQRWGPELARLYRTGIVNAWTASNYDSKPWIQVNLLRKMRVSGVMTQGASRAGRAEYLKTFKVAYSLDGRKFEFIQDESGGDKEFLGNLDNNSLKVNMFNPTLEAQYIKLYPVSCHRGCTLRFELLGCELHGCSEPLGLKNNTIPDSQMSASSSYKTWNLRAFGWYPHLGRLDNQGKINAWTAQSNSAKEWLQVDLGTQRQVTGIITQGARDFGHIQYVASYKVAHSDDGVQWTVYEEQGSSKVFQGNLDNNSHKKNIFEKPFMARYVRVLPVSWHNRITLRLELLGC",glycan array binding signal (z-score),[1],0.179
same,glycan array binding signal (z-score),[2],0.01
same,glycan array binding signal (z-score),[3],8.57
same,glycan array binding signal (z-score),[4],2.33
same,glycan array binding signal (z-score),[5],1.65
same,glycan array binding signal (z-score),[6],-0.206
same,glycan array binding signal (z-score),[7],0.39
same,glycan array binding signal (z-score),[8],-0.404
same,glycan array binding signal (z-score),[9],-0.165
same,glycan array binding signal (z-score),[10],-0.266
same,glycan array binding signal (z-score),[11],-0.553
same,glycan array binding signal (z-score),[12],0.221
same,glycan array binding signal (z-score),[13],2.48
same,glycan array binding signal (z-score),[14],-0.342
same,glycan array binding signal (z-score),[15],-0.115
same,glycan array binding signal (z-score),[16],-0.46
same,glycan array binding signal (z-score),[17],2.81
same,glycan array binding signal (z-score),[18],-0.4
same,glycan array binding signal (z-score),[19],1.22
same,glycan array binding signal (z-score),[20],3.04
same,glycan array binding signal (z-score),[21],2.98
same,glycan array binding signal (z-score),[22],-0.038
same,glycan array binding signal (z-score),[23],0.832
same,glycan array binding signal (z-score),[24],9.76
same,glycan array binding signal (z-score),[25],-0.038
same,glycan array binding signal (z-score),[26],2.4
same,glycan array binding signal (z-score),[27],5.5
same,glycan array binding signal (z-score),[28],0.853
same,glycan array binding signal (z-score),[29],-0.881
same,glycan array binding signal (z-score),[30],-0.08
